Assay results taken from PubChem BioAssay AID886 (National Center for Advancing Translational Sciences (NCATS), 2007).
The campaign covered roughly 73,000 compounds. About 2,500 (3.4%) were called active. Not shown: some 7% with an inconclusive outcome. Calls come from the whole dose curve; as a rule, active = well fitted inhibition curve with a large enough effect; inconclusive = small, poorly fitted or top-dose-only effect; inactive = no such curve, though single readings can be large or run the other way. Shown is part of a subset that was picked to be rich in actives. Where a call stands in place of a potency, no number is given.

target: 3-hydroxyacyl-CoA dehydrogenase type-2 (Homo sapiens) (UniProt Q99714); assay: qHTS Assay for Inhibitors of HADH2 (Hydroxyacyl-Coenzyme A Dehydrogenase, Type II); settings: recombinant HADH2, NADH fluorescence, beta-hydroxybutyryl-CoA; series mostly up to 57.1 µM; note: nearly all actives have a fitted effect of over 60% in size
In short: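 E. coli-expressed His-tagged HADH2 tested at 20 nM in alkaline Tris buffer (pH 9.0); oxidation of 90 uM beta-hydroxybutyryl-CoA with 1 mM NAD+ tracked fluorimetrically for 4 min.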
Potency is the fitted concentration of half-maximal effect.

Sequence of 3-hydroxyacyl-CoA dehydrogenase type-2 (Homo sapiens) (Q99714 whole entry, looked up): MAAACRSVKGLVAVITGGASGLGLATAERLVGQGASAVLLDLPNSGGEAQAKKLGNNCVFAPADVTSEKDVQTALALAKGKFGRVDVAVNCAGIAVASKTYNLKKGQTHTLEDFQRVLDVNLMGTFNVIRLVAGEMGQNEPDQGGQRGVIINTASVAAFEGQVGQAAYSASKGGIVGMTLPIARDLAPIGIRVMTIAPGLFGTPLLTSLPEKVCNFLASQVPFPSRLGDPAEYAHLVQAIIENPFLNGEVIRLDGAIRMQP
Sequence of 3-hydroxyacyl-CoA dehydrogenase type-2 (Homo sapiens) (Q99714 whole entry, looked up): as above

**Q.** How did the Potency turn out when `C[C@@H]1O[C@@H](O[C@@H]2[C@@H](O)[C@H](OCCc3ccc(O)c(O)c3)O[C@H](CO[C@@H]3O[C@H](CO)[C@@H](O)[C@H](O)[C@H]3O)[C@H]2OC(=O)/C=C/c2ccc(O)c(O)c2)[C@H](O)[C@H](O)[C@H]1O` was run?
**A.** 0.1 µM (active)

**Q.** For `CC(C)c1cc(CN(C)C)c(O)c(C(C)(C)C)c1`, which activity change, negative = inhibition is on record?
**A.** -0.755% [at 11.4 µM] (inactive)

**Q.** `CCC[C@@H]1C[C@@]1(CCC)C(NS(=O)(=O)c1cccc2cccnc12)c1ccc(Cl)cc1` (stereo not given in full) was tested. Which Potency did it give?
**A.** inactive

**Q.** For `COC(=O)NC(c1ccccc1)[C@]1(C(C)=O)CCCC1=O` (stereo not given in full), which activity change, negative = inhibition is on record?
**A.** 4.66% [at 11.4 µM] (inactive)

**Q.** How did the Potency turn out when `CCOc1nc(OCC)nc(-n2cc(-c3ccccc3)nn2)n1` was run?
**A.** inactive

**Q.** Which Potency does the source give for `Cc1ccccc1NC(=O)c1ccccc1` here?
**A.** inactive

**Q.** How did the Potency turn out when `CCCc1nc2ccccc2c(C(=O)OCc2nnc(-c3cc(OC)c(OC)c(OC)c3)o2)c1CC` was run?
**A.** inactive

**Q.** For `Cc1cc(C)c2c(n1)nn1c(N3CCOCC3)cc(C)nc21`, which Potency is on record?
**A.** 25.1 µM (active)

**Q.** `CCOc1ccc(-c2nnc3ccc(SC)nn23)cc1` was tested. Which Potency did it give?
**A.** inactive

**Q.** For `Cc1ccccc1N1CCN(S(=O)(=O)C[C@@]23CC[C@H](C[C@H]2NC(=O)[C@@H](N)CCS(C)(=O)=O)C3(C)C)CC1`, which Potency is on record?
**A.** inactive

**Q.** How did the Potency turn out when `O=C(c1ccco1)N1CCC2(CC1)CCN(c1ncccn1)CC2` was run?
**A.** inactive

**Q.** For `Cc1c(C(=O)N2CCOCC2)[nH]c2ccc(OCc3ccccc3)cc12`, which Potency is on record?
**A.** inactive

**Q.** Which Potency does the source give for `CCN1C(=O)/C(=C\N2CCN(c3cccc(Cl)c3)CC2)SC1=S` here?
**A.** inactive

**Q.** How did the activity change, negative = inhibition turn out when `CC(=O)/C(=N\N=C(N)N)c1ccccc1` was run?
**A.** 5.03% [at 11.4 µM] (inactive)

**Q.** `CN1CCc2nc(-c3ccccc3)c(-c3ccccc3)cc2C1` was tested. Which activity change, negative = inhibition did it give?
**A.** -8.44% [at 11.4 µM] (inactive)

**Q.** How did the activity change, negative = inhibition turn out when `Cc1cc(C)c2nc3c(c([C@H](O)[C@@H]4CCCCN4)c2c1)CC/C3=C/c1ccc(Cl)cc1` was run?
**A.** 12.8% [at 11.4 µM] (inactive)

**Q.** How did the Potency turn out when `COc1ccc(OC)c(C(=O)CSc2nnc(-c3cccs3)o2)c1` was run?
**A.** 25.1 µM (active)

**Q.** For `c1ccc(CSc2nnc(-c3ccco3)c(-c3ccco3)n2)cc1`, which Potency is on record?
**A.** 5.01 µM (active)

**Q.** `CC(=O)Nc1cccc(-c2cnc3ccccc3n2)c1` was tested. Which Potency did it give?
**A.** inactive

**Q.** With `CCCC(=O)Nc1cccc(-c2cn3ccsc3n2)c1` as the compound, how does the Potency read?
**A.** inactive

**Q.** `Cc1cc(C(=O)O)ccc1[N+](=O)[O-]` was tested. Which Potency did it give?
**A.** inactive

**Q.** Which Potency does the source give for `O=C(O)c1ccc(-n2cccc2)cc1O` here?
**A.** inactive

**Q.** `Cc1ccc(OCC(=O)Nc2ccc(-c3nc4ncccc4o3)cc2)cc1` was tested. Which Potency did it give?
**A.** inactive

**Q.** For `NS(=O)(=O)c1ccc(CCNC(=O)Nc2ccc(Cl)cc2)cc1`, which activity change, negative = inhibition is on record?
**A.** 16% [at 11.4 µM] (inactive)

**Q.** For `Fc1ccc(-c2nnc3sc(-c4ccc5c(c4)OCO5)nn23)cc1`, which Potency is on record?
**A.** 25.1 µM (active)

**Q.** Which Potency does the source give for `N#C/C(=C\c1ccc(O)c(O)c1)C(N)=O` here?
**A.** 31.6 µM (active)

**Q.** How did the activity change, negative = inhibition turn out when `C[C@H]1CC[C@H](C(=O)O)N[C@@H]1c1ccc(C#Cc2ccccc2)cc1` was run?
**A.** 4.48% [at 11.4 µM] (inactive)

**Q.** For `O=c1cc(-c2ccccc2)nc(N2CCCCC2)[nH]1`, which Potency is on record?
**A.** inactive

**Q.** Which Potency does the source give for `COc1ccc(N2CCN(C(c3cc4ccc(C)cc4[nH]c3=O)c3nnnn3C3CCCC3)CC2)cc1` (stereo not given) here?
**A.** inactive

**Q.** How did the activity change, negative = inhibition turn out when `NS(=O)(=O)c1cc(C(=O)O)c(Cl)c([N+](=O)[O-])c1Cl` was run?
**A.** 11.6% [at 11.4 µM] (inactive)
